The list is not random: actives were taken first. Their share in the collection is about 7.5%.
NPC1 promoter act – activates the NPC1 promoter | Huh7 NPC1 promoter luciferase reporter, 24 h | Potency, µM (highest dose often 9.22 µM), hits mostly activators | actives 2.4% (n = 320,000); also: nearly all actives have a fitted effect of over 60% in size
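In 1536-well qHTS, Huh7 cells harboring an NPC1 promoter–luciferase construct received compound for 24 h; activation was quantified by luminescence following luciferase reagent addition.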
FLuc counter – counter-screen for miR-21 project: firefly luciferase inhibitors or activators | P08659 | purified FLuc, Km substrates, luminescence inhibition | Potency, µM (titrated, usually from 57.5 µM), hits mostly inhibitors | actives 6.9% (n = 360,000) | AID 588342; also: nearly all actives have a fitted effect of over 55% in size
Target sequence (P08659 whole entry, looked up): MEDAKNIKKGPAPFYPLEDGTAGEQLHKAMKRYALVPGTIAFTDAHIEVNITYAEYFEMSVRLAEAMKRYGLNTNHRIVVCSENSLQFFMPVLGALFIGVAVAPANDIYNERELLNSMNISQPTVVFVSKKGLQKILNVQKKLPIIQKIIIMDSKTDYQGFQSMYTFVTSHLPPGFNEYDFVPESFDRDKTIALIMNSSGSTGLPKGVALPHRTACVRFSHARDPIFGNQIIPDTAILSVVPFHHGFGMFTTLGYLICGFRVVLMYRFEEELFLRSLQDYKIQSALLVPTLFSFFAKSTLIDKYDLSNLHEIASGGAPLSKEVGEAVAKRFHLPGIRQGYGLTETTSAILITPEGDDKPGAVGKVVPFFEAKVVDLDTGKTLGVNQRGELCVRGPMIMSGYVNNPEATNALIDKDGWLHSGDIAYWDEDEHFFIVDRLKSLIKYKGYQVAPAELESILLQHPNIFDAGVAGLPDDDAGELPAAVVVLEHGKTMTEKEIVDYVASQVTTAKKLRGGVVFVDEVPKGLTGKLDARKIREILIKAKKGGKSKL
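Purified P. pyralis luciferase, 10 nM final, with Km-level 10 uM D-luciferin and 10 uM ATP in 50 mM Tris acetate pH 7.5, 10 mM Mg acetate, 0.01% Tween-20, 0.05% BSA; 6-point qHTS titration about 60 µM downward; luminescence read.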
ELG1 genotoxic – inducers of genotoxicity in HEK293T ELG1-luciferase cells. HEK293T ELG1-luciferase reporter, luminescence, 16 h. Potency, µM (top dose mostly 46 µM), hits mostly activators. actives 1.3% (n = 330,000). AID 504466; also: nearly all actives have a fitted effect of over 60% in size
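16 hr compound incubation (37 °C, 5% CO2) of HEK293T cells carrying luciferase-tagged ELG1; luciferase then measured by ONE-Glo luminescence after 30 min at RT.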
KinaseGlo FLuc – counter-screen: inhibitors of Kinase-Glo firefly luciferase | Q27757 | Kinase-Glo luciferase, ATP luminescence, 8 min | actives 0.28% (n = 200,000) | Potency, µM (doses to about 38.3 µM), actives largely listed as inhibitors; also: nearly all actives have a fitted effect of over 60% in size
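Kinase-Glo luciferase light output from ATP and luciferin was measured with 10 uM ATP, within the enzyme's linear range. Buffer: 50 mM imidazole pH 7.2, 50 mM KCl, 7 mM MgCl2, 0.01% Tween 20, 0.05% BSA; luminescence read after 8 min at ambient temperature.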
Rab9 promoter act – activates the Rab9 promoter; Huh7 Rab9 promoter-luciferase reporter, luminescence, 24 h; Potency, µM (titrated, usually from 9.22 µM), hits mostly activators; actives 2.8% (n = 320,000); also: nearly all actives have a fitted effect of over 60% in size
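Luminescence from Amplite-detected luciferase (10 minutes, ambient) reports Rab9 promoter activation. Before that, stable Rab9-luciferase Huh7 cells (1500/well, reduced-serum OP-MEM I plus 10% FBS) were exposed to compound for 24 hours at 37C.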
SMN2 splice up – SMN2 splice variant enhancement. HEK293 SMN2-luciferase splicing reporter, luminescence, 30-36 h. Potency, µM (series often up to 46.1 µM), hits mostly activators. actives 2.8% (n = 210,000). AID 1458; also: nearly all actives have a fitted effect of over 55% in size
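HEK293 cells carry an SMN2 minigene-luciferase reporter in which exon 7 inclusion puts luciferase in frame. Cells were seeded at 2000 cells/well, attached for 10-12 hours, then exposed to compounds for 30-36 hours at 37C before ONE-Glo luminescence.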
A number is an active result; i = inactive; ? = inconclusive; nt = not tested or not shown; [ ] = remark or other dose. Calls follow the shape of the dose curve; as a rule, active = well fitted curve in the direction sought with a large enough effect; inconclusive = small, poorly fitted or top-dose-only effect, or another doubt; inactive = no such curve, though single readings can be large; an effect the other way counts as inactive or inconclusive.

SMILES	NPC1 promoter act	FLuc counter	ELG1 genotoxic	KinaseGlo FLuc	Rab9 promoter act	SMN2 splice up
Cc1ccccc1C(=O)Nc1ccc2c(c1)OCCO2	0.501µM	2.39µM	1.83µM	nt	0.398µM	nt
O=C(O)CCCN1C(=O)/C(=C/C=C/c2ccco2)SC1=S	i	26.9µM	i	nt	i	nt
O=c1nc(NCc2ccco2)sc2ncccc12	i	i	i	i	i	nt
CCCCN(CC)CCCn1cnc2c([nH]c3ccc(Cl)cc32)c1=O	nt	i	nt	nt	nt	i
NC[C@](O)(CS(=O)(=O)O)c1ccc(Cl)cc1	nt	nt	nt	i	nt	nt
CCCOc1ncnc2c1[nH]c1ccccc12	i	17µM	i	i	i	i
O=C(NNC(=S)Nc1ccc(F)cc1)c1cccc([N+](=O)[O-])c1	i	i	i	nt	i	nt
CC(=O)c1sc(NCc2ccc(C)cc2)nc1C	3.2µM	15µM	23µM	nt	2.8µM	nt
CCOc1ccc(-c2nc(Cn3c(=O)cc(-c4ccccc4)c4c(C)nn(C)c43)c(C)o2)cc1	nt	i	nt	nt	nt	nt
CCn1cc(C(=O)N2CCN(c3ccc(OC)cc3)CC2)c(=O)c2cc(S(=O)(=O)N(C)C3CCCCC3)ccc21	nt	i	nt	nt	nt	?
COc1cccc(CN2CCN(Cc3cccc4c3OCO4)CC2CCO)c1 (configuration not stated)	0.398µM	2.39µM	?	i	0.0891µM	nt
CC1CN(C(=O)N2CCC(C(=O)NCCCc3ccccc3)CC2)c2cc(Cl)ccc2O1 (configuration not stated)	nt	i	nt	nt	nt	nt
O=C(c1ccccc1)c1ccc2ccccc2n1	i	?	i	i	i	i
O=C(/C=C/c1cccs1)Nc1cccc(NC(=O)/C=C/c2cccs2)n1	?	1.9µM	i	i	?	7.1µM
COc1cc(NC(=O)c2nc(-c3ccncc3)no2)cc(OC)c1OC	nt	i	nt	nt	nt	nt
Clc1ccc(OCCCN2CCCCC2)c(Br)c1	?	15µM	i	i	?	?
CCCC12CN3CC(C)(CN(C1)C3c1ccc(CC)cc1)C2=O (configuration not stated)	nt	i	nt	nt	nt	i
O=C(CCNc1ccccc1)c1ccc2c(c1)OCO2	2.2µM	4.8µM	?	i	2.5µM	i
Cc1ccc(C2=NNC(C(O)C(O)C(O)C(O)CO)S2)cc1 (configuration not stated)	i	21µM	?	i	i	i
Cc1ccc2nc(-c3ccc(C)s3)c(Nc3ccc4c(c3)OCCO4)n2c1	nt	?	nt	nt	nt	12.6µM
CC(=Nc1ccc(C)c(C)c1)C1=C(O)CSC1=O	i	11µM	18µM	i	?	?
Nn1c(SCC(=O)Nc2nnc(-c3ccccc3)o2)nnc1C1CC1	i	8.5µM	i	nt	i	nt
O=C(N/N=C/c1ccccc1[N+](=O)[O-])c1cccs1	?	6.7µM	?	nt	2.5µM	nt
COc1ccc(OCC(=O)Nc2nnc3n2CCS3)cc1	nt	i	nt	nt	nt	nt
COC(=O)C(c1ccccc1Cl)N1CCc2sccc2C1 (configuration not stated)	nt	nt	nt	i	nt	i
SMILES	NPC1 promoter act	FLuc counter	ELG1 genotoxic	KinaseGlo FLuc	Rab9 promoter act	SMN2 splice up
Nc1ccc(C(=O)Nc2ccc3nc(-c4cccnc4)[nH]c3c2)cc1	i	16.9µM	i	i	i	i
O=C(Nc1c(C(=O)N2CCN(c3ccccc3F)CC2)oc2ccccc12)c1cccc(F)c1	nt	i	nt	nt	nt	nt
COC(=O)CCC(NC(=O)c1cc(-c2ccc3c(c2)OCCO3)oc1C)C(=O)OC (configuration not stated)	i	17µM	i	i	i	i
CC(C)(C)C(=O)Nc1cccc(-c2nc3ccccc3c(=O)o2)c1	?	15µM	i	i	?	i
COc1cc(/C=N/NC(=O)COc2ccc(C)cc2)ccc1OC(=O)c1cccs1	i	11µM	i	i	i	i[1.84 µM]
O=C(CSc1nnc(-c2cccc(F)c2)c(-c2cccc(F)c2)n1)NC1CCCCC1	nt	i	nt	nt	nt	nt
O=C(Nc1ccc2c(c1)OCO2)N1CCN(Cc2ccco2)CC1	?	0.953µM	?	nt	0.794µM	nt
COc1ccccc1OC(C)C(=O)Nc1c(C(=O)c2ccc(Cl)cc2)oc2ccccc12 (configuration not stated)	nt	i	nt	nt	nt	?
CC(=O)Nc1ccc(-c2cc(-c3ccccc3)nc(-c3ccccc3)n2)cc1	i	i	i	i	i	i[1.84 µM]
Cc1ccccc1C(=O)Nc1nncs1	i	i	i	i	i	i
COC(=O)c1sccc1NC(=O)c1cccc(OC)c1	i	?	i	i	i	i
O=C(N/N=C/c1ccc(N2CCOCC2)cc1)c1ccc(NS(=O)(=O)c2cccs2)cc1	i	7.6µM	i	i	i	i
C/C(CC(=O)N1CCCC1)=N\NC(=O)c1cc2ccccc2cc1O	i	15µM	i	nt	i	nt
Cc1ccc(-c2cc(C(=O)Nc3ccc(S(=O)(=O)Nc4ncccn4)cc3)[nH]n2)c(O)c1C	i	4.8µM	i	nt	i	nt
O=C(Nc1ccccc1)Nc1ccc(C(=O)N2CCCC2)cc1	0.56µM	2.4µM	?	6.3µM	0.35µM	6.3µM
CC1=C(C(N)=O)C(c2ccc(C)cc2)n2nc(SCc3ccccc3F)nc2N1 (configuration not stated)	nt	i	nt	nt	nt	i
COc1ccc(CC(=O)NCCc2csc(-c3ccc(Cl)cc3)n2)cc1	nt	i	nt	nt	nt	nt
CCOC(=O)c1cnc2cc3c(cn2c1=O)CCCC3	?	24µM	i	i	3.2µM	i
Cc1ccccc1OCC(=O)N1CCC(c2nc3ccccc3s2)CC1	nt	i	nt	nt	nt	nt
CCOC(=O)Cc1c(C)nc2c(-c3ccccc3)c(-c3ccccc3)[nH]n2c1=O	i	i	i	i	i	4.47µM
O=C(Nc1cc(Cl)cc(Cl)c1)c1ccc(F)c(S(=O)(=O)N2CCCCCC2)c1	nt	i	nt	nt	nt	nt
COC(=O)C1=NN(C(=O)c2cccc(Br)c2)C(O)(c2ccc(Cl)cc2)C1 (configuration not stated)	i	10.7µM	i	nt	i	nt
CN1CCN(c2ccc(-c3cccc(NC(=O)COc4ccc(Cl)cc4)c3)nn2)CC1	2.8µM	1.1µM	2.1µM	nt	2µM	nt
O=C(Nc1ccc(Cl)cc1)NC1CCCCC1	1.1µM	?	i	i	2.5µM	11µM
CC(/C=N/NC(=O)c1cccnc1)=C\c1ccccc1	?	13.5µM	?	i	?	nt
SMILES	NPC1 promoter act	FLuc counter	ELG1 genotoxic	KinaseGlo FLuc	Rab9 promoter act	SMN2 splice up
CN(C)c1ccc(CNC(=O)CN2C(=O)C3CCCCN3c3ccc(C(=O)N4CCCC4)cc32)cc1 (configuration not stated)	nt	i	nt	nt	nt	nt
COc1cc(NC(=O)c2cccs2)c(C(=O)OCC(=O)NC(=O)NC(C)(C)C)cc1OC	i	i	i	i	i	i
O=C(CCn1c(=O)sc2ccccc21)NCCC1=CCCCC1	i	i	i	i	i	i
c1ccc(-c2nc(-c3cccc4ccccc34)c(NC3CCCCC3)o2)cc1	nt	nt	nt	i	nt	i
Cn1c(NC(=S)Nc2ccccc2)nc2ccccc21	?	6.75µM	?	i	?	8.91µM
O=C(CC(=O)c1ccccc1)Nc1cccnc1Cl	?	12µM	?	i	?	13µM
CN1CC(O)C2=CC(=O)C(=O)C=C21 (configuration not stated)	nt	nt	nt	nt	nt	i
CCc1ccc(NC(=O)CCS(=O)(=O)c2ccc3c(c2)oc(=O)n3C)cc1	nt	i	nt	nt	nt	nt
Cc1cc2nc(SC(C)C(=O)O)[nH]c2cc1C (configuration not stated)	i	21.3µM	i	i	i	i

Screening data (PubChem BioAssay)
